Active and inactive are the calls of the source.
Columns and labels:
[1] = small molecules captured by biotinylated probe aFSTL3 – biochemical, small-molecule microarray, fluorescence 635/667, stem cell growth factor project, primary screen (AID 1064); conditions: higher = more signal;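 note: measures binding of the biotinylated anti-FSTL3 antibody to printed compounds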
[2] = binders from COS7 lysate, DM2A8 probe, primary screen, torsin A project, cell lysate, small-molecule microarray, fluorescence 635/667 (AID 1065); conditions: higher = more signal, COS7 lysate expressing mutant human TOR1A
[3] = small molecules captured by biotinylated probe aFGF2 – biochemical, small-molecule microarray, fluorescence 635/667, stem cell growth factor project, primary screen (AID 1067); conditions: higher = more signal;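 note: measures binding of biotinylated aFGF2 protein to printed compounds on slides; z-score merges feature fluorescence and signal-to-noise across triplicate slides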
[4] = small molecules captured by biotinylated probe aFGF10 – biochemical, small-molecule microarray, fluorescence 635/667, stem cell growth factor project, primary screen (AID 1071); conditions: higher = more signal;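 note: score merges 667 nm spot intensity and signal to noise from triplicate slides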
[5] = target: Neurogenic locus notch homolog protein 2 (Homo sapiens) (UniProt Q04721); assay: small molecules binding Notch2 protein – biochemical, small-molecule microarray, 635 nm fluorescence, stem cell growth factors, primary screen (AID 1073); conditions: higher = more signal
Chain of Neurogenic locus notch homolog protein 2 (Homo sapiens) (Q04721 whole entry, looked up, canonical isoform): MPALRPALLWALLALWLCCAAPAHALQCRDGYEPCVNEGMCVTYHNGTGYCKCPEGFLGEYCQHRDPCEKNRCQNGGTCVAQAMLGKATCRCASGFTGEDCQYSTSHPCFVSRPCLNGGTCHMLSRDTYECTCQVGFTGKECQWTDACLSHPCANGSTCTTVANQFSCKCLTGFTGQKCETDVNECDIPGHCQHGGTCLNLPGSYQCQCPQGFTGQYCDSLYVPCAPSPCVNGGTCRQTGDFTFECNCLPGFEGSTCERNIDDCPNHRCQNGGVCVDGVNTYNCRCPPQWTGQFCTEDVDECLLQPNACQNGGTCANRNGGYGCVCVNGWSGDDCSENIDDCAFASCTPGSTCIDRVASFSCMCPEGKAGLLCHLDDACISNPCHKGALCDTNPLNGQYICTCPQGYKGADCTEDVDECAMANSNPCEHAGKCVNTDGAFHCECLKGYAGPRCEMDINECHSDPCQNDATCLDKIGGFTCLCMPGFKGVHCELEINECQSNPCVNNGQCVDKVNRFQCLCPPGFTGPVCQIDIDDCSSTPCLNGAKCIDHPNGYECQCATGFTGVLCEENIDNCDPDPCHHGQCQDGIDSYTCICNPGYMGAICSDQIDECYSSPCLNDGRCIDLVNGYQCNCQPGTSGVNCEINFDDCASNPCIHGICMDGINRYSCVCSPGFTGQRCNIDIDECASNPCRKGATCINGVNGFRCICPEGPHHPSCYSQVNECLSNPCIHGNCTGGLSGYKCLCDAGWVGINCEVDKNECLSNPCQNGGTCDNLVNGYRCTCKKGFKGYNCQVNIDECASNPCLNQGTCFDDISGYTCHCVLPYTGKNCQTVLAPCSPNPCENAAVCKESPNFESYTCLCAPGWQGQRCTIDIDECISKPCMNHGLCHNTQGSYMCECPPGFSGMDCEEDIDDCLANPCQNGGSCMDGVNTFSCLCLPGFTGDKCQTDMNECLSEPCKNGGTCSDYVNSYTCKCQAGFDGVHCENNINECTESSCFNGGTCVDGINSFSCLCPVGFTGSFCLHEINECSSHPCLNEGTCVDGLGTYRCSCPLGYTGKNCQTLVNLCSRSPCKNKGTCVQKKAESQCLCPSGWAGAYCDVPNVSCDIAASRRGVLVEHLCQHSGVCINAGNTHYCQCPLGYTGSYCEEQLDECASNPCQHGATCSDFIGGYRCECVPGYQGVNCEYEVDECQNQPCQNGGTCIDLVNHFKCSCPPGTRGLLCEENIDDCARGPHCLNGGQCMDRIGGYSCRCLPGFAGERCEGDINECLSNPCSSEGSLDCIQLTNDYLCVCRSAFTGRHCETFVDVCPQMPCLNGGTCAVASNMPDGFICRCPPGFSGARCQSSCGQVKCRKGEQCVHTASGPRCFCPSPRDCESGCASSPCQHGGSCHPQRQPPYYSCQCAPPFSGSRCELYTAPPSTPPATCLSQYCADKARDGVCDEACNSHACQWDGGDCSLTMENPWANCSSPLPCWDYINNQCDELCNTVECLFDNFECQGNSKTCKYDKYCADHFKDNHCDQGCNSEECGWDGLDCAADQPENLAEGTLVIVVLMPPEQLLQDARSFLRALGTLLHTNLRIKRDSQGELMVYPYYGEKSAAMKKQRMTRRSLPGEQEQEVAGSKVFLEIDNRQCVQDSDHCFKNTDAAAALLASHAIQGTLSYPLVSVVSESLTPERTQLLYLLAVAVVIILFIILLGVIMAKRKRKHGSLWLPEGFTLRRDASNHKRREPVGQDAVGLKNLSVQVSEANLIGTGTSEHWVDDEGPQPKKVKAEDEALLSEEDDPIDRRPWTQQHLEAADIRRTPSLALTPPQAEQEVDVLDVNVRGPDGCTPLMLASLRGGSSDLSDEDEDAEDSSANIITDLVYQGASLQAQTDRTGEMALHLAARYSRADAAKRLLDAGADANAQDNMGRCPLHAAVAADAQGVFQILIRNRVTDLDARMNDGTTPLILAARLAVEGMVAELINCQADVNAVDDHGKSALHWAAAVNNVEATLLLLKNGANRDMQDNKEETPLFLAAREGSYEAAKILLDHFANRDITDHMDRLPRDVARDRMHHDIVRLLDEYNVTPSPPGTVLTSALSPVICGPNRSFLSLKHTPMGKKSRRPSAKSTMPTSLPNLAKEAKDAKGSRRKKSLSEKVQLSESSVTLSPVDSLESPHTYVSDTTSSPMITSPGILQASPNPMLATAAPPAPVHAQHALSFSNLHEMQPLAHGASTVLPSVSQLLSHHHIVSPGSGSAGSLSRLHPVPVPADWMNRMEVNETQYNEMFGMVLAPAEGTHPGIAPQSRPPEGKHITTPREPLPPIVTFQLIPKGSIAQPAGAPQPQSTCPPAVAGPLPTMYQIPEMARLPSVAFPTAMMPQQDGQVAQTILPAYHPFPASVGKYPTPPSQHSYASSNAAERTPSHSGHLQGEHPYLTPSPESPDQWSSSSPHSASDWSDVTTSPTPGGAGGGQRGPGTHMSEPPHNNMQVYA

[6] = target: Pro-neuregulin-1, membrane-bound isoform (Homo sapiens) (UniProt Q02297); assay: small molecules binding neuregulin-1 protein – biochemical, small-molecule microarray, fluorescence 635/667, psychiatric disease protein project, primary screen (AID 1075); conditions: NRG1 binding, 635 nm fluorescence, higher = more signal;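 note: score combines 667 nm spot fluorescence with signal to noise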
Chain of Pro-neuregulin-1, membrane-bound isoform (Homo sapiens) (Q02297 whole entry, looked up, the tested form may be a part, canonical isoform): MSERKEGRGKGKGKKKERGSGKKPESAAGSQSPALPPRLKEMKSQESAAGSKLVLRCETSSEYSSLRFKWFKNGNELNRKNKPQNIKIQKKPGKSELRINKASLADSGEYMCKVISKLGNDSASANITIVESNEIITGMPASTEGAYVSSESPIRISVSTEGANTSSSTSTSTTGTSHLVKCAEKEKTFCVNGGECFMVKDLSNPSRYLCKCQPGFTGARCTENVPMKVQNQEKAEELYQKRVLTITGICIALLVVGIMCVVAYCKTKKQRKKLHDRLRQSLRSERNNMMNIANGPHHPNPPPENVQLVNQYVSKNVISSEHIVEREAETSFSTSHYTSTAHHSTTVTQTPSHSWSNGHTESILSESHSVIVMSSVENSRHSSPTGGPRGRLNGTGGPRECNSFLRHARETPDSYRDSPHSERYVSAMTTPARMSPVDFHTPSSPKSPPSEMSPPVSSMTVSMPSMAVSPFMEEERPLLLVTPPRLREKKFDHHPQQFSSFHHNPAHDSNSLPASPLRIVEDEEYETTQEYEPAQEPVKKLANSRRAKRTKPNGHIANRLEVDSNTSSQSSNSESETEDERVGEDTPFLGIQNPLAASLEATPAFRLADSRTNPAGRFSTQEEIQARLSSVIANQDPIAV

[7] = system: Neuregulin-1 EGF-like domain; assay: small molecules binding NRG1 EGF domain – biochemical, small-molecule microarray, 635 nm fluorescence, primary screen (AID 1081); conditions: higher = more signal;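 note: binding of the protein to compounds printed on small-molecule microarray slides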
[8] = FRG1 expression reporter modulators in myotubes – cell-based, C2C12 myotubes, firefly/Renilla luciferase, luminescence, FRG1 inhibition for FSHD, primary screen (AID 1084); conditions: FRG1 promoter luciferase, higher = more signal, called active from +8 up or from −8 down
[9] = small molecules captured by biotinylated probe aFST – biochemical, small-molecule microarray, fluorescence 635/667, stem cell growth factor project, primary screen (AID 1086); conditions: higher = more signal;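 note: score merges 667 nm fluorescence with signal-to-noise of each printed compound spot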
[10] = binders of probe aHhip on microarray, primary screen, stem cell growth factor project, biochemical, small-molecule microarray, fluorescence 635/667 (AID 1087); conditions: higher = more signal;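 note: score merges spot fluorescence at 667nm with spot signal to noise ratio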

| Compound | composite z-score [1] | composite z-score [2] | composite z-score [3] | composite z-score [4] | composite z-score [5] | composite z-score [6] | composite z-score [7] | z-score [8] | composite z-score [9] | composite z-score [10] |
| --- | --- | --- | --- | --- | --- | --- | --- | --- | --- | --- |
| [N-]=[N+]=NCc1ccccc1[C@@H]1OC(c2ccc(OCCCO)cc2)=N[C@]1(Cc1ccccc1)C(N)=O | 0.0286 | -0.187 | 0.0062 | 0.98 | 1.6 | 1.99 | 1.29 | 2.02 (inactive) | 1.35 | -0.249 |
| COc1cccc(-c2cccc(=O)o2)c1 | 0.782 | -0.387 | 0.338 | 0.143 | 0.0405 | 0.851 | 0.322 | 5.22 (inactive) | 0.807 | -0.236 |
| CN(C)CCCCCCNC(=O)[C@H]1C[C@H]2C(=O)N3CCC[C@H]3C(=O)N2[C@H]1c1ccc(O)cc1 | -0.0698 | 1.93 | 0.0082 | 1.16 | 0.863 | 0.854 | 1.49 | 3.92 (inactive) | 0.2 | 0.151 |
| [N-]=[N+]=NCc1ccccc1C[C@]1(C(N)=O)COC(c2ccc(OCCCO)cc2)=N1 | 0.293 | 2.02 | -0.0805 | -0.101 | 0.63 | 1.59 | 1.03 | -1.41 (inactive) | 0.847 | 0.154 |
| CC(C)NC(=O)[C@@H]1c2ccccc2C(=O)N(C2Cc3ccccc3C2)[C@H]1c1ccc(CO)cc1 | 0.351 | 0.329 | -0.0234 | 0.0799 | 0.526 | 0.634 | 0.998 | -0.943 (inactive) | 0.148 | -0.131 |
| NCCCCCCNC(=O)[C@@H]1C[C@@H]2C(=O)NCC(=O)N2[C@@H]1c1ccc(O)cc1 | -0.175 | 0.853 | -0.14 | 0.177 | 0.571 | 1.32 | 1.41 | 1.03 (inactive) | 0.703 | -0.207 |
| C=CCOC(=O)[C@H]1[C@@H]2C(=O)O[C@@H](c3ccccc3)[C@@H](c3ccccc3)N2[C@@H](c2ccc(OCCOC(=O)[C@@H]3C[C@@H]4C(=O)N[C@@H](CC(C)C)C(=O)N4[C@@H]3c3ccc(O)cc3)cc2)[C@]12C(=O)Nc1ccccc12 | -0.254 | 0.479 | 0.0056 | 0.649 | 0.85 | 1.02 | 1.2 | 0.631 (inactive) | 0.0922 | 0.0201 |
| COc1ccc([Si](C)(C)[C@@H]2[C@@H](CCO)O[C@]3(C(=O)N(Cc4ccc(N(C=O)c5ccccc5)cc4)c4ccccc43)[C@H]2C)cc1 | 0.235 | 0.0422 | -0.0332 | 0.255 | 0.719 | 0.508 | 0.565 | -3.73 (inactive) | 0.643 | -0.0994 |
| C=CCOC(=O)[C@H]1[C@@H]2C(=O)O[C@@H](c3ccccc3)[C@@H](c3ccccc3)N2[C@@H](c2ccc(OCCOC(=O)[C@H]3C[C@H]4C(=O)N[C@@H](CCCCNC(C)=O)C(=O)N4[C@H]3c3cccc(OCCO)c3)cc2)[C@]12C(=O)Nc1ccccc12 | -0.0212 | 1 | -0.0723 | 0.732 | 0.279 | 0.786 | 1.11 | 1.12 (inactive) | -0.047 | -0.0994 |
| NC(=O)NCC#Cc1ccc2c(c1)[C@]1(C(=O)N2)[C@H](C(N)=O)[C@H]2C(=O)O[C@H](c3ccccc3)[C@H](c3ccccc3)N2[C@@H]1c1ccc(O)cc1 | 1.41 | -0.0275 | -0.0413 | -0.166 | -0.723 | 1.14 | -0.22 | -0.0861 (inactive) | 0.752 | 1.15 |
| COc1ccc(CCNC(=O)[C@@]2(Sc3ccc(C)cc3)CC(=O)N(C(C)C)[C@@H]2c2ccc(CO)cc2I)cc1 | -0.0354 | -0.566 | 0.0376 | -0.341 | -0.83 | -0.387 | 0.31 | -0.132 (inactive) | 0.238 | -0.511 |
| C=CCNC(=O)[C@H]1[C@@H]2C(=O)O[C@@H](c3ccccc3)[C@@H](c3ccccc3)N2[C@@H](c2ccccc2OCCO)[C@]12C(=O)Nc1ccc(C#CCCO)cc12 | 0.103 | -0.773 | 0.882 | -0.0077 | 0.119 | 0.82 | 0.537 | -5.02 (inactive) | -0.155 | 0.142 |
| CCOC(=O)C[C@H]1[C@H](OC(=O)c2ccccc2-c2ccccc2)[C@@H](NC(=O)CC(C)C)c2cc(OCCCO)ccc2N1C(=O)Cc1ccc(OC)cc1 | -0.259 | 0.43 | -0.104 | 0.225 | 0.135 | 0.173 | -0.155 | 0.506 (inactive) | 0.327 | -0.199 |
| C=C(C)[C@@H]1CC=C(C(O)C2C=CC3C(=O)N(c4ccccc4)C(=O)C3N2Nc2ccccc2)CC1 (stereo not given in full) | 1.08 | 0.881 | 0.364 | 0.929 | 1.26 | 1.57 | 1.28 | -0.441 (inactive) | 1.54 | 1.07 |

Source: PubChem BioAssay
